Measured values: PubChem BioAssay (Tox21)
Records with an inconclusive call do not appear. Active and inactive are the calls of the source. Unless noted, calls follow the shape of the full dose curve.

Assays:
[1] = Nuclear factor erythroid 2-related factor 2/antioxidant responsive element (Nrf2/ARE) small molecule agonists: qHTS cell viability counter screen in human keratinocytes (AID 1919968; active = well fitted curve in the direction sought with a large enough effect in the repeat runs; an effect the other way counts as inactive or inconclusive; also: nearly all actives have a fitted effect of over 55% in size)
Method in brief: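 KeratinoSens cells (HaCaT keratinocytes stably carrying an ARE-luciferase reporter) were seeded at 1,500 cells/well and rested 5 h at 37 C/5% CO2. They were then exposed to compounds in DMSO for 23 h. Viability was read by CellTiter-Fluor fluorescence after 1 h.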

[2] = Nuclear factor erythroid 2-related factor 2/antioxidant responsive element (Nrf2/ARE) small molecule agonists: luciferase reporter gene qHTS assay in human keratinocytes (AID 1919969); also: nearly all actives have a fitted effect of over 35% in size
[3] = molecular target: Gonadotropin-releasing hormone receptor (Homo sapiens) (UniProt P30968); assay: Human gonadotropin-releasing hormone receptor (GnRHR) small molecule agonists, calcium flux assay in GnRHR-HEK293 cells (AID 1920063); also: nearly all actives have a fitted effect of over 35% in size
Chain of Gonadotropin-releasing hormone receptor (Homo sapiens) (P30968 whole entry, looked up): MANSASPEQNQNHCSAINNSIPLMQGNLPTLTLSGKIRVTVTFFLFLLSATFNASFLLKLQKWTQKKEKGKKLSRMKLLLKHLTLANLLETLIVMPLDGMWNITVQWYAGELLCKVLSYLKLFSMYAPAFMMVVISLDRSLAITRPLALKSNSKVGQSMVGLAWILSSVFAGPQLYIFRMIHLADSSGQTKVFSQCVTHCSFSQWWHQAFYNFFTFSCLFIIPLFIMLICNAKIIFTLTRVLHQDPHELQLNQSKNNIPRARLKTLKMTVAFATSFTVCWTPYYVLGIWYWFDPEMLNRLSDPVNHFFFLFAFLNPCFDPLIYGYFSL
Method in brief: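 HEK293 cells stably expressing human GnRHR were plated 18 h at 37 °C, loaded with calcium dye 1 h at 37 °C, then given compound in agonist mode; fluorescence (Ex/Em 480/540) read kinetically for 3 min at 1 s intervals.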

[4] = molecular target: KiSS-1 receptor (Homo sapiens) (UniProt Q969F8); assay: Human kisspeptin (KISS1R) small molecule agonists, calcium flux assay in KISS1R-HEK293 cells (AID 1920064; active = well fitted curve in the direction sought with a large enough effect in the repeat runs; an effect the other way counts as inactive or inconclusive)
Chain of KiSS-1 receptor (Homo sapiens) (Q969F8 whole entry, looked up): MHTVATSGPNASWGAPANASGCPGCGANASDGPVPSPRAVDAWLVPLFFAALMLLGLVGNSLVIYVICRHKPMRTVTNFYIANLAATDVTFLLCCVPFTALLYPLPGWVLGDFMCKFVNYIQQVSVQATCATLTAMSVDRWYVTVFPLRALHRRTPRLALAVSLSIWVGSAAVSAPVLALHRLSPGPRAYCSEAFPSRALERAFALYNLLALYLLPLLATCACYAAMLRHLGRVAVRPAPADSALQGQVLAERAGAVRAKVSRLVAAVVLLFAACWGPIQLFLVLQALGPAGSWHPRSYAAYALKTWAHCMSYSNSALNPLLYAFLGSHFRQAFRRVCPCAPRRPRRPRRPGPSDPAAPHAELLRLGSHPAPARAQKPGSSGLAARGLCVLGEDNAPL
Method in brief: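 HEK293 cells stably expressing human KISS1R were plated 18 h at 37 °C, loaded with calcium dye for 1 h at 37 °C, then given compound by pin tool. Fluorescence (Ex/Em 480/540) was read kinetically for 3 min.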

[5] = G protein-coupled receptor (GPCR) small molecule agonists, calcium flux assay: HEK293 wild type cell line counter screen (AID 1920065)
Method in brief: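 Cells were plated and cultured 18 h at 37 C/5% CO2, then loaded with calcium dye for 1 h at 37 C. Compounds in DMSO were pin-transferred in agonist mode, and fluorescence (Ex/Em 480/540) was read kinetically for 3 min at 1 s intervals.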

[6] = p53 small molecule agonists, cell-based qHTS assay with human liver microsomes (AID 1963577);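 also: p53 response element beta-lactamase reporter cells with liver microsomes plus NADPH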
Method in brief: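 In this qHTS, p53 response-element beta-lactamase cells receive test compound together with a microsome/NADPH activating system (0.5 mg/mL final each) and are incubated 16 h at 37 C before LiveBLAzer fluorescence detection.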

[7] = p53 small molecule agonists, cell-based qHTS assay with rat liver microsomes (AID 1963578)
Method in brief: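 Agonist mode in p53RE-bla reporter cells, with compounds co-incubated 16 h at 37 C alongside 0.5 mg/mL rat liver microsomes and 0.5 mg/mL NADPH (final), followed by a 2 h LiveBLAzer detection step.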

[8] = p53 small molecule agonists, cell-based qHTS assay with human liver microsomes: qHTS cell viability counter screen (AID 1963579); also: nearly all actives have a fitted effect of over 45% in size
Method in brief: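 Metabolically activated exposure: compounds, human liver microsomes and NADPH (0.5 mg/mL final apiece) were added to p53RE-bla cells seeded 5 h earlier, left 16 h at 37 C, and then assessed for viability by CellTiter-Glo luminescence.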

[9] = p53 small molecule agonists, cell-based qHTS assay with rat liver microsomes: qHTS cell viability counter screen (AID 1963580); also: nearly all actives have a fitted effect of over 45% in size
Method in brief: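 p53RE-bla HCT-116 cells (4,000/well) rested 5 h at 37 C, then given Tox21 compounds in DMSO with rat liver microsomes (0.5 mg/mL final) plus NADPH (0.5 mg/mL final) for 16 h at 37 C. Viability read by CellTiter-Glo luminescence after 30 min at room temperature.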

[10] = p53 small molecule agonists, cell-based qHTS assay: qHTS cell viability counter screen (AID 1963581); also: nearly all actives have a fitted effect of over 45% in size
Method in brief: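 p53RE-bla HCT-116 cells were exposed to compounds for 16 h at 37 C; after the beta-lactamase FRET read in the same wells, CellTiter-Glo was added and luminescence (intracellular ATP) read after 30 min at room temperature.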

[11] = p53 small molecule agonists, cell-based qHTS assay (AID 1963582; active = well fitted activation curve with a large enough effect in the signal ratio in the repeat runs, not every such curve was filed as active; the % refers to the signal ratio)
Method in brief: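 p53RE-bla beta-lactamase reporter cells rested 5 h at 37 C/5% CO2, then received compounds in DMSO by pin transfer and were incubated 16 h at 37 C. LiveBLAzer B/G FRET substrate was loaded for 2 h at room temperature before fluorescence reading.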

[12] = molecular target: Muscarinic acetylcholine receptor M1 (Homo sapiens) (UniProt P11229); assay: Cholinergic receptor muscarinic 1 (CHRM1) small molecule agonists, cell-based qHTS assay (AID 1963589); also: nearly all actives have a fitted effect of over 35% in size
Chain of Muscarinic acetylcholine receptor M1 (Homo sapiens) (P11229 whole entry, looked up): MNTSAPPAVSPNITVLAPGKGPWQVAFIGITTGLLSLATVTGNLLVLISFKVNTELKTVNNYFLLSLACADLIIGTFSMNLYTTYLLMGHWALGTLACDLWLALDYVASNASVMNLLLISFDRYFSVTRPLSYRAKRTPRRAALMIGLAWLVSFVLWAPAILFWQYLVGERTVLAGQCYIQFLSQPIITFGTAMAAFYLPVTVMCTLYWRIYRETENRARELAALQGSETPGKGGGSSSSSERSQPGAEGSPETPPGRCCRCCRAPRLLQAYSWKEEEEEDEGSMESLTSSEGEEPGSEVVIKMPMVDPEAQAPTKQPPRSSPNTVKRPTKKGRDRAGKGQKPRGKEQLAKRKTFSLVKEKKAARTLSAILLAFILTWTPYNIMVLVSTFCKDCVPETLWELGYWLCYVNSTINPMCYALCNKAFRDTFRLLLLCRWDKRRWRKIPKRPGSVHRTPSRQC
Method in brief: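 CHO cells stably expressing human CHRM1, seeded 18 h at 37 C/5% CO2, dye-loaded 1 h at 37 C, then given compound in agonist mode; intracellular calcium fluorescence read kinetically at 1 s intervals. Fifteen concentrations, three independent runs.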

[13] = cAMP Responsive Elements (CRE) small molecule agonists, cell-based qHTS assay (AID 1963590)
Method in brief: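 CRE-bla HEK 293T cells in DMEM with 10% dialyzed FBS, NEAA, pyruvate and 25 mM HEPES were plated 18 h at 37 C/5% CO2, then exposed to compounds in DMSO for 3 h before LiveBLAzer B/G FRET substrate addition.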

[14] = cAMP Responsive Elements (CRE) small molecule antagonists, cell-based qHTS assay (AID 1963591; active = well fitted inhibition curve with a large enough effect in the signal ratio in the repeat runs, not every such curve was filed as active; the % refers to the signal ratio)
Method in brief: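 CRE-bla HEK293T cells were plated 18 h at 37 °C/5% CO2, pinned with compound in DMSO, then stimulated with NKH477 at 0.25 uM final for 3 h. LiveBLAzer B/G FRET substrate was added and plates incubated 2 h at room temperature.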

[15] = molecular target: Beta-2 adrenergic receptor (Homo sapiens) (UniProt P07550); assay: Adrenergic beta2 receptor (ADRB2) small molecule antagonists, cell-based qHTS assay (AID 1963592); also: series mostly up to about 92 µM; nearly all actives have a fitted effect of over 50% in size
Chain of Beta-2 adrenergic receptor (Homo sapiens) (P07550 whole entry, looked up): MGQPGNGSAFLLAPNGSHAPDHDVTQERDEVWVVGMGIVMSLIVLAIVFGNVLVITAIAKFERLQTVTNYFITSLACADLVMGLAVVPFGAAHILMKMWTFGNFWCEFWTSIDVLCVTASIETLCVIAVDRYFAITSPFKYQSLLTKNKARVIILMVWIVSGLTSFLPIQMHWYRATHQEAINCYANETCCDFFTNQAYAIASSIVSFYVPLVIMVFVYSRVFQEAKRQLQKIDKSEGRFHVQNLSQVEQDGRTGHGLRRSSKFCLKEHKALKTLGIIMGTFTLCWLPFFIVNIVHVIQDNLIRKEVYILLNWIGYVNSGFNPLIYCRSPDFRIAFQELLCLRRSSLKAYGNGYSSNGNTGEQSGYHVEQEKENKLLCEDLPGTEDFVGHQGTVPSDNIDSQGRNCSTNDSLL
Method in brief: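 Cells (CHO, stable ADRB2 overexpression) incubated 18-20hr at 37C; compounds added from DMSO; agonist mix (1nM isoproterenol, 100uM IBMX, 25uM Ro-20-1724) added; 0.5hr RT; d2-cAMP and anti-cAMP-cryptate added; 1hr RT; 665/615 nm read.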

[16] = molecular target: Beta-2 adrenergic receptor (Homo sapiens) (UniProt P07550); assay: Adrenergic beta2 receptor (ADRB2) small molecule agonists, cell-based qHTS assay (AID 1963593);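 also: CHO cells stably overexpressing human ADRB2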
Method in brief: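 CHO cells stably over-expressing ADRB2 were plated overnight at 37C, then dosed with compounds plus a stimulation mix containing 100uM IBMX and 25uM Ro-20-1724 for 0.5hr at room temperature. cAMP was measured by HTRF competition, 1hr.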

[17] = molecular target: D(2) dopamine receptor (Homo sapiens) (UniProt P14416); assay: Dopamine D2 receptor (DRD2) small molecule agonists, cell-based qHTS assay (AID 1963594); also: nearly all actives have a fitted effect of over 35% in size
Chain of D(2) dopamine receptor (Homo sapiens) (P14416 whole entry, looked up): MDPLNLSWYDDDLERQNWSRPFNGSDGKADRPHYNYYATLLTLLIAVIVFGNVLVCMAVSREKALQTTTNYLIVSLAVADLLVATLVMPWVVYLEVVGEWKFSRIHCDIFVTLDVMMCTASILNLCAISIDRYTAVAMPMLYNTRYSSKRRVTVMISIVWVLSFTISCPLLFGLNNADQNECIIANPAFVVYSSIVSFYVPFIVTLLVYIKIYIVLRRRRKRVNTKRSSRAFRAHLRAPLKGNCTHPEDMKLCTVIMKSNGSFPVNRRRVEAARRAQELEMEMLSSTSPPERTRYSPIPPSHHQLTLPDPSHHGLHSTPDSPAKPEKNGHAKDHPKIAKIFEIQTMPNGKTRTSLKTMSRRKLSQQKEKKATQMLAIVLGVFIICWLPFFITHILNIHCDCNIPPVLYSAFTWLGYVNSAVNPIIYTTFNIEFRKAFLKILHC
Method in brief: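 HEK293 cells stably expressing DRD2 were cultured 24 h at 37 C, then given Ro20-1724 (0.1 mM final) and compounds for 10 min at room temperature. NKH477 (200nM) was then added for 30 min. cAMP was read by HTRF.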

[18] = molecular target: D(2) dopamine receptor (Homo sapiens) (UniProt P14416); assay: Dopamine D2 receptor (DRD2) small molecule antagonists, cell-based qHTS assay (AID 1963595; active = well fitted inhibition curve with a large enough effect in the signal ratio in the repeat runs, with a control signal flat; the % refers to the signal ratio)
Method in brief: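 HEK293 cells stably expressing DRD2, preincubated with 0.1 mM Ro20-1724 and compounds 10 min, were stimulated with 200 nM NKH477 plus 12 nM quinpirole for 30 min at room temperature; cAMP measured by HTRF (665/620 nm).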

[19] = molecular target: Muscarinic acetylcholine receptor M1 (Homo sapiens) (UniProt P11229); assay: Cholinergic receptor muscarinic 1 (CHRM1) small molecule antagonists, cell-based qHTS assay (AID 1963588); also: nearly all actives have a fitted effect of over 40% in size
Method in brief: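 CHRM1-CHO calcium-flux assay, antagonist mode. Cells were seeded 18 h, dye-loaded 1 h at 37 C and given compound for 5 min at RT, then acetylcholine was added at 50nM. FDSS fluorescence was read 3 min; 15 concentrations, three runs.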

[20] = molecular target: 5-hydroxytryptamine receptor 2A (Homo sapiens) (UniProt P28223); assay: 5-hydroxytryptamine receptor 2A (HTR2A) small molecule agonists, cell-based qHTS assay (AID 1963587); also: nearly all actives have a fitted effect of over 30% in size
Chain of 5-hydroxytryptamine receptor 2A (Homo sapiens) (P28223 whole entry, looked up): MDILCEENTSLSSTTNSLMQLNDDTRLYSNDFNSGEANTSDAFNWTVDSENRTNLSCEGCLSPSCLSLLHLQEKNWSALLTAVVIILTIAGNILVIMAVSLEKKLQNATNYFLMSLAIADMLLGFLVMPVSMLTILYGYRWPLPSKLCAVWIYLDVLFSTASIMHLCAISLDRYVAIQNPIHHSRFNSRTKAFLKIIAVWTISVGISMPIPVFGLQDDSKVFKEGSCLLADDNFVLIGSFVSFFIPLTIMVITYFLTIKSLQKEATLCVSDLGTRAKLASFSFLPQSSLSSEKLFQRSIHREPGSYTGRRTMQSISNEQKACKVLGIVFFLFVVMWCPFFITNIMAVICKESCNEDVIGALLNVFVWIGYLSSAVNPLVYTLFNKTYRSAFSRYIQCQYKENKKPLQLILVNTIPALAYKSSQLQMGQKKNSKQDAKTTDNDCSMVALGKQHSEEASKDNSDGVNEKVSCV
Method in brief: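 HTR2A-CHO cells, plated 18 h at 37 C/5% CO2, dye-loaded 1 h at 37 C; compounds in DMSO added by pin tool (agonist mode). Intracellular calcium flux read as kinetic fluorescence on FDSS over 2 min at 1 s intervals.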
% is scaled to controls: 0 for no effect and ±100 for the full control effect.

CO[C@@H]1COCC[C@@H]1N[C@@H]1CC[C@@](C(=O)N2CCc3ncc(C(F)(F)F)cc3C2)(C(C)C)C1
inactive: Potency [1] | Potency [2] | Potency [3] | outcome [4] | outcome [5] | Potency [6] | Potency [7] | Potency [8] | Potency [9] | Potency [10] | Potency [11] | Potency [12] | Potency [13] | Potency [14] | Potency [15] | Potency [16] | Potency [17] | Potency [18]

C/C=C(\C)C=O
inactive: Potency [1] | Potency [2] | Potency [3] | outcome [4] | outcome [5] | Potency [6] | Potency [7] | Potency [8] | Potency [9] | Potency [10] | Potency [11] | Potency [19] | Potency [13] | Potency [14] | Potency [17] | Potency [18]

CCN1CN(CC)CN(CC)C1
inactive: Potency [1] | Potency [2] | Potency [3] | outcome [4] | outcome [5] | Potency [6] | Potency [7] | Potency [8] | Potency [9] | Potency [10] | Potency [11] | Potency [12] | Potency [13] | Potency [15] | Potency [17] | Potency [18]

c1ccc2c(CC3=NCCN3)cccc2c1
inactive: Potency [1] | Potency [2] | Potency [3] | outcome [4] | outcome [5] | Potency [6] | Potency [7] | Potency [8] | Potency [9] | Potency [10] | Potency [11] | Potency [20] | Potency [19] | Potency [12] | Potency [13] | Potency [14] | Potency [15] | Potency [16] | Potency [17] | Potency [18]

CC(=O)N(CC(=O)N(C)C)c1ccccc1
inactive: Potency [1] | Potency [2] | Potency [3] | outcome [4] | outcome [5] | Potency [6] | Potency [7] | Potency [8] | Potency [9] | Potency [10] | Potency [11] | Potency [20] | Potency [19] | Potency [12] | Potency [13] | Potency [14] | Potency [15] | Potency [16] | Potency [17] | Potency [18]

CCOC(=O)Cn1cccc1-c1nc(-c2ccc(OC)cc2)c(-c2ccc(OC)cc2)s1
inactive: Potency [1] | Potency [2] | Potency [3] | outcome [4] | outcome [5] | Potency [6] | Potency [7] | Potency [8] | Potency [9] | Potency [10] | Potency [11] | Potency [20] | Potency [19] | Potency [12] | Potency [13] | Potency [14] | Potency [15] | Potency [16] | Potency [17] | Potency [18]

CCc1cccc(CC)c1N(COC)C(=O)CS(=O)(=O)O
inactive: Potency [1] | Potency [2] | Potency [3] | outcome [4] | outcome [5] | Potency [6] | Potency [7] | Potency [8] | Potency [9] | Potency [10] | Potency [11] | Potency [20] | Potency [19] | Potency [12] | Potency [13] | Potency [14] | Potency [15] | Potency [17] | Potency [18]

CCOC(CN1CCN(CC(C)C(=O)c2ccccc2)CC1)c1ccccc1 (stereo not drawn)
inactive: activity change, negative = cytotoxicity [1] -17.1% [at 19 µM] | activity, positive = activation [2] 6.71% [at 19 µM] | activity change [3] -0.217% [at 11.8 µM, hits give high values] | activation [4] 2.43% [at 15.8 µM] | activation [5] 1.41% [at 11.8 µM] | activation [6] -8.35% [at 13.5 µM] | activation [7] 1.1% [at 13.6 µM] | activity change, negative = cytotoxicity [8] 24.1% [at 13.5 µM] | activity change, negative = cytotoxicity [9] 0.0683% [at 13.5 µM] | activity change, negative = cytotoxicity [10] 9.5% [at 13.5 µM] | activation [11] -3.89% [at 13.5 µM] | activation [20] -20.7% [at 15.9 µM] | activity, negative = inhibition [19] -8.62% [at 12.6 µM] | activation [12] -0.405% [at 15.8 µM] | activation [13] -1.09% [at 19 µM] | activity change, negative = inhibition [14] 10.1% [at 18.9 µM] | activity change, negative = inhibition [15] 4.02% [at 19 µM] | Potency [16] | activation [17] -24.3% [at 19 µM] | activity change, negative = inhibition [18] 9.08% [at 18.9 µM]

Nc1nc(-c2ccc([N+](=O)[O-])cc2)cs1
inactive: Potency [1] | Potency [2] | Potency [3] | outcome [4] | outcome [5] | Potency [6] | Potency [7] | Potency [8] | Potency [9] | Potency [10] | Potency [11] | Potency [20] | Potency [19] | Potency [12] | Potency [13] | Potency [14] | Potency [15] | Potency [16] | Potency [17] | Potency [18]

CCO[Si](CCCCl)(OCC)OCC
inactive: Potency [1] | Potency [2] | Potency [3] | outcome [4] | outcome [5] | Potency [6] | Potency [7] | Potency [8] | Potency [9] | Potency [10] | Potency [11] | Potency [20] | Potency [19] | Potency [12] | Potency [13] | Potency [14] | Potency [15] | Potency [16] | Potency [17] | Potency [18]

CC/C=C(\C)C=O
inactive: Potency [1] | Potency [2] | Potency [3] | outcome [4] | outcome [5] | Potency [6] | Potency [7] | Potency [8] | Potency [9] | Potency [10] | Potency [11] | Potency [20] | Potency [19] | Potency [12] | Potency [13] | Potency [14] | Potency [15] | Potency [17] | Potency [18]
